# Data as given in PubChem BioAssay (EPA / NIEHS).
# Inconclusive results are not listed. Activity calls are given as the source filed them. The calls were made as follows, unless noted: active = hit-call score of the fitted dose curve at least 0.9, where 1 is the maximum; inconclusive = response in the unintended direction; inactive = score below 0.9.
# Experiments:
# [1] = biological target: Glucocorticoid receptor (Homo sapiens) (UniProt P04150); test: ATG_GR_TRANS: Attagene TRANS-FACTORIAL HepG2 Assay for human Glucocorticoid Receptor (GR) (AID 2282978); details: HepG2 Attagene TRANS GR reporter, mRNA transcription;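 also: activators score as hits since higher reporter transcript over DMSO is fitted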
# Summary of the method: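 Transient MRTU transfection of HepG2 (GAL4-UAS reporters, exogenous NR-GAL4 chimeras), 24 h dosing. Readout: reporter transcript via RT-PCR + capillary electrophoresis fluorescence. Positive direction vs DMSO baseline.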
# [2] = biological target: Oxysterols receptor LXR-beta (Homo sapiens) (UniProt P55055); test: ATG_LXRb_TRANS: Attagene TRANS-FACTORIAL HepG2 Assay for human Liver X Receptor beta (LXRb) (AID 2282981); details: HepG2 Attagene TRANS GAL4-LXRb reporter, mRNA
# Summary of the method: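 Cells: HepG2, transiently transfected with GAL4-UAS reporter units plus LXRb-Gal4 fusion. Treatment: 24 h. Detection: reporter mRNA by RT-PCR, 6-FAM labelling, HpaI digestion, capillary electrophoresis.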
# [3] = biological target: Nuclear receptor subfamily 4 group A member 2 (Homo sapiens) (UniProt P43354); test: ATG_NURR1_TRANS: Attagene TRANS-FACTORIAL HepG2 Assay for human Nuclear Receptor Related Protein 1 (NURR1) (AID 2282985); details: HepG2 Attagene TRANS reporter, mRNA readout
# Summary of the method: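 Cells: HepG2, transiently transfected. Exposure: 24 h. Detection: fluorescence of labelled RT-PCR products separated by capillary electrophoresis; upward fit versus DMSO.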
# [4] = biological target: human RAR-related Orphan Receptor beta (RORb), RORB (gene 6096) (UniProt Q92753); test: ATG_RORb_TRANS: Attagene TRANS-FACTORIAL HepG2 Assay for human RAR-related Orphan Receptor beta (RORb) (AID 2283010)
# Summary of the method: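 HepG2 cells were transiently transfected with multiplexed GAL4-UAS reporter units expressing chimeric nuclear receptor–GAL4 proteins, then dosed for 24 h. Reporter mRNA was quantified by RT-PCR with fluorescent labelling and capillary electrophoresis; gain of signal was fitted relative to DMSO.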
# [5] = biological target: Retinoic acid receptor RXR-alpha (Homo sapiens) (UniProt P19793); test: ATG_RXRa_TRANS: Attagene TRANS-FACTORIAL HepG2 Assay for human Retinoid X Receptor alpha (RXRa) (AID 2283012)
# Summary of the method: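 HepG2 cells transiently transfected with multiplexed GAL4-UAS reporter units and chimeric NR-GAL4 fusions, dosed 24 h. Reporter mRNA measured by RT-PCR, FAM labelling, HpaI digestion and capillary electrophoresis; gain-of-signal fitted relative to DMSO baseline.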
# [6] = biological target: human Thyroid Receptor alpha (THRa1), THRA (gene 7067) (UniProt P10827); test: ATG_THRa1_TRANS: Attagene TRANS-FACTORIAL HepG2 Assay for human Thyroid Receptor alpha (THRa1) (AID 2283014)
# Summary of the method: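 Measured here is mRNA from a GAL4-UAS reporter in transfected HepG2 cells carrying a Gal4-fused receptor, 24 h post-dose. DMSO served as negative control and baseline.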
# [7] = CCTE_Harrill_HTTr_Viability_MCF7: CCTE's 6-hour Cell Viability Assessment for the High-Throughput Transcriptomics (HTTr) Platform, in MCF-7 cells cultured in DMEM + 10% fetal bovine serum, Harrill Lab (AID 2284010; active = hit-call score of the fitted dose curve at least 0.9, where 1 is the maximum; inactive = score below 0.9)
# Summary of the method: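 Membrane integrity was scored by high-content imaging of propidium iodide dye exclusion after a 6 h exposure across an eight-point dilution series. Data were fitted bidirectionally relative to DMSO as negative control and baseline.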
# [8] = CCTE_Harrill_HTTr_Apoptosis_MCF7: CCTE's 6-hour Apoptosis Assessment for the High-Throughput Transcriptomics (HTTr) Platform, in MCF-7 cells cultured in DMEM + 10% fetal bovine serum, Harrill Lab (AID 2284011; active = hit-call score of the fitted dose curve at least 0.9, where 1 is the maximum; inactive = score below 0.9)
# Summary of the method: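 Apoptosis in MCF-7 cells grown in DMEM with 10% fetal bovine serum was scored after a six hour exposure by high content imaging of caspase-3/7 activation (CellEvent Caspase 3/7 Green), with DMSO serving as negative control and baseline.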
# [9] = TOX21_p53_BLA_p3_viability: Viability Assessment in the Tox21 HCT-116 p53 Agonism Beta-lactamase Assay, Phase 3 (AID 2283593);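 also: cells exposed to compound for 16 h before reading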
# Summary of the method: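 Cellular ATP was quantified by CellTiter-Glo luminescence, read after 30 min at room temperature. Beforehand, HCT116 cells (4000/well) received compound 5 h post-seeding, 217-fold diluted from DMSO, then incubated 16 h at 37C.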
# [10] = TOX21_p53_BLA_p4_viability: Viability Assessment in the Tox21 HCT-116 p53 Agonism Beta-lactamase Assay, Phase 4 (AID 2283597);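 also: hits lower the luminescence signal meaning cytotoxicity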
# Summary of the method: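 Luminescent ATP readout (CellTiter-Glo, 30 min, room temperature) in the same wells as the p53 bla ratio. HCT116 cells were treated for 16 h at 37C with DMSO-dissolved compounds.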
# [11] = biological target: Bile acid receptor (Homo sapiens) (UniProt Q96RI1); test: ATG_IR1_CIS: Attagene CIS-FACTORIAL HepG2 Assay for human Nuclear Receptor Subfamily 1 Group H Member 4 (NR1H4), IR1 submotif (AID 2282946; active = hit-call score of the fitted dose curve at least 0.9, where 1 is the maximum; inactive = score below 0.9); details: IR1 reporter transcription, actives raise or lower the signal
# Summary of the method: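 Cells (human HepG2) carry transiently transfected cis-promoter reporter transcription units. Compounds are incubated 24 h, total RNA is reverse-transcribed and amplified, and labelled fragments are resolved by capillary electrophoresis. Curves use DMSO as baseline.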
# [12] = biological target: Nuclear receptor subfamily 1 group I member 3 (Homo sapiens) (UniProt Q14994); test: ATG_CAR_TRANS: Attagene TRANS-FACTORIAL HepG2 Assay for human Constitutive Androstane Receptor (CAR) (AID 2282969); details: HepG2 Attagene TRANS-FACTORIAL CAR reporter;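 also: activators raise reporter mRNA above DMSO so AC50 marks induction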
# Summary of the method: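 Readout is reporter mRNA induction, quantified by fluorescent primer extension and capillary electrophoresis after RT-PCR. Cells were HepG2 transiently carrying chimeric NR-Gal4 constructs with GAL4-UAS reporters, treated for 24 h; activity scored upward from DMSO.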
# [13] = biological target: Oxysterols receptor LXR-alpha (Homo sapiens) (UniProt Q13133); test: ATG_LXRa_TRANS: Attagene TRANS-FACTORIAL HepG2 Assay for human Liver X Receptor alpha (LXRa) (AID 2282980); details: HepG2 Attagene TRANS reporter, LXRa transactivation
# Summary of the method: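 In this multiplexed TRANS system, compounds act on HepG2 cells carrying GAL4-UAS reporter units and a receptor-GAL4 fusion for 24 h. Induced reporter RNA is amplified, fluorescently labelled and sized by capillary electrophoresis, with DMSO as baseline.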
# [14] = biological target: human RAR-related Orphan Receptor gamma (RORg), RORC (gene 6097) (UniProt P51449); test: ATG_RORg_TRANS: Attagene TRANS-FACTORIAL HepG2 Assay for human RAR-related Orphan Receptor gamma (RORg) (AID 2283011)
# Summary of the method: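 Chimeric RORg-Gal4 transactivation in transfected HepG2; 24 h exposure; RT-PCR/capillary electrophoresis readout of reporter mRNA, DMSO baseline.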
# [15] = biological target: human Vitamin D Receptor (VDR), VDR (gene 7421) (UniProt P11473); test: ATG_VDR_TRANS: Attagene TRANS-FACTORIAL HepG2 Assay for human Vitamin D Receptor (VDR) (AID 2283022)
# Summary of the method: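 Multiplexed TRANS reporter in HepG2; 24 h treatment; reporter mRNA by RT-PCR plus capillary electrophoresis; upregulation scored relative to DMSO.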
# [16] = ACEA_ER_AUC_viability: ACEA Biosciences xCELLigence Real-Time Cell Analysis on Estrogen Receptor Agonism for Viability (AID 2283782);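 also: continuous compound exposure with impedance area under curve over 80 h; hit means loss of impedance signal meaning reduced cell growth or viability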
# Summary of the method: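 T-47D; phenol red-free RPMI1640 + 10% CS-FBS; 8 conc., 1:4 serial, max 100 uM final, ≤0.5% DMSO; n = 2; continuous exposure; impedance monitored to 80 h post-dose; AUC vs DMSO.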
# [17] = ATG_XTT_Cytotoxicity: Cytotoxicity Assessment in the Attagene TRANS-FACTORIAL HepG2 Assay (AID 2283584)
# Summary of the method: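 24 h chemical exposure of reporter-transfected HepG2; XTT signal loss vs DMSO indicates cytotoxicity.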
# [18] = ATG_PPRE_CIS: Attagene CIS-FACTORIAL HepG2 Assay for human Peroxisome Proliferator-activated Response Element (PPRE) (AID 2282958; active = hit-call score of the fitted dose curve at least 0.9, where 1 is the maximum; inactive = score below 0.9); details: HepG2 PPRE cis-element reporter, Attagene transcription factor profiling; actives raise or lower the signal
# Summary of the method: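 Read-out: fluorescent reporter mRNA fragments resolved by capillary electrophoresis after RT-PCR. HepG2 cells carried transiently transfected PPRE-driven cis reporter constructs and were dosed for 24 h; gain or loss of signal fitted relative to DMSO.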
# [19] = biological target: Peroxisome proliferator-activated receptor gamma (Homo sapiens) (UniProt P37231); test: ATG_PPARg_TRANS: Attagene TRANS-FACTORIAL HepG2 Assay for human Peroxisome Proliferator-activated Receptor-gamma (PPARg) (AID 2283007)
# Summary of the method: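 Read-out: reporter mRNA induction, detected by fluorescence after RT-PCR and capillary electrophoresis. Transiently transfected human HepG2 liver cells carrying a chimeric NR-Gal4 construct were dosed for 24 h; activity was fitted upward relative to DMSO.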
# Nuclear receptor subfamily 4 group A member 2 (Homo sapiens), sequence (P43354 whole entry, looked up): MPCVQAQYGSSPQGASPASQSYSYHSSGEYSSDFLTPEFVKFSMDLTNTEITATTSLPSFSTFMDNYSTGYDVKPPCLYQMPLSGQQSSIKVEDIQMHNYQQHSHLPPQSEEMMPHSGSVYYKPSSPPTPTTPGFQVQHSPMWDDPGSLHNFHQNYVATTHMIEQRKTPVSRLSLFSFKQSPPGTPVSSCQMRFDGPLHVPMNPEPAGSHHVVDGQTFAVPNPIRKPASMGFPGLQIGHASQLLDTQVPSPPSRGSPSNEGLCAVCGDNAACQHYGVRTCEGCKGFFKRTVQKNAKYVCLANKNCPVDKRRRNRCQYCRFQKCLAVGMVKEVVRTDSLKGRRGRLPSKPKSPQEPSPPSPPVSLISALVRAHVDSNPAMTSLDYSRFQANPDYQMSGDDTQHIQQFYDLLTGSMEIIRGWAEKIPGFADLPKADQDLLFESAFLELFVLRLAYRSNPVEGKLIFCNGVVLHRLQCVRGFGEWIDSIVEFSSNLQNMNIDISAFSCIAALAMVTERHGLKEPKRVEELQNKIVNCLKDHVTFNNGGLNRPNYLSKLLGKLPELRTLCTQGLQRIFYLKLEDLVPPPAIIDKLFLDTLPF
# Retinoic acid receptor RXR-alpha (Homo sapiens), sequence (P19793 whole entry, looked up, the tested form may be a part): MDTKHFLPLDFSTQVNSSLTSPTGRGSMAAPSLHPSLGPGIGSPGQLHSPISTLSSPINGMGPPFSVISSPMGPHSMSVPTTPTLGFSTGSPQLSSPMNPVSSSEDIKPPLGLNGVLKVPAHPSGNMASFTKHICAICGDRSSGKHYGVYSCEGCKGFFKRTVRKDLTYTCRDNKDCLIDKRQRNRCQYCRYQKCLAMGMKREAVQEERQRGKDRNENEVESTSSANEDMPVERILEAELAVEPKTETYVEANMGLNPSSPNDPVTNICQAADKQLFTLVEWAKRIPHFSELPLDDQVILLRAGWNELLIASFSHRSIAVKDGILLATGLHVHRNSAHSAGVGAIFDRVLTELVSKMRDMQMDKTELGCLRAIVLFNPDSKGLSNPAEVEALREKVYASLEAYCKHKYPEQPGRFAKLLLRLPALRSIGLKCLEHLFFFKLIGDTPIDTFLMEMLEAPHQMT
# Bile acid receptor (Homo sapiens), sequence (Q96RI1 whole entry, looked up, the tested form may be a part): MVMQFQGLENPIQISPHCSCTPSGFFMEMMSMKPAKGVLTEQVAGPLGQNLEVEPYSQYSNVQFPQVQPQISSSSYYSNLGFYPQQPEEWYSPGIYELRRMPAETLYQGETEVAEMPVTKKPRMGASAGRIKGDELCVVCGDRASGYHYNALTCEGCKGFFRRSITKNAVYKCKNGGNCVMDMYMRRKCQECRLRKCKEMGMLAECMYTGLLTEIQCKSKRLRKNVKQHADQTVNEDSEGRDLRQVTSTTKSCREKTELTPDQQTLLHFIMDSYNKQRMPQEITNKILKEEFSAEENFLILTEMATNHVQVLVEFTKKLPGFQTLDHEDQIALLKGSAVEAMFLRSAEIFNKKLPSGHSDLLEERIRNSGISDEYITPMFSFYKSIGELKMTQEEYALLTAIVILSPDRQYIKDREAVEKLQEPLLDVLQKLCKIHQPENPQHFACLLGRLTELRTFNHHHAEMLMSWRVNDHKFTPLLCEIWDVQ
# Oxysterols receptor LXR-beta (Homo sapiens), sequence (P55055 whole entry, looked up, the tested form may be a part): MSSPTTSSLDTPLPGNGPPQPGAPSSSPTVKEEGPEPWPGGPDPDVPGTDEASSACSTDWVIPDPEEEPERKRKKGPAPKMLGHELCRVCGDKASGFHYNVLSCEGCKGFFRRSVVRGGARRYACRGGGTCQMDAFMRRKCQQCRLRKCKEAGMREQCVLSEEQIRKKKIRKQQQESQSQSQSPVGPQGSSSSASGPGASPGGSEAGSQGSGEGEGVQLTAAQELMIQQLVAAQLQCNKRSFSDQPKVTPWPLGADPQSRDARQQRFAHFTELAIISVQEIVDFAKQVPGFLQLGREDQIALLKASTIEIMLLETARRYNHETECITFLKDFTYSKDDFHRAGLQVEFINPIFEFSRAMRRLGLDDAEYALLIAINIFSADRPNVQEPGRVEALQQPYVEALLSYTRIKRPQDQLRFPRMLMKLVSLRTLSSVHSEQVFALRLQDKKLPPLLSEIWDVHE
# Oxysterols receptor LXR-alpha (Homo sapiens), sequence (Q13133 whole entry, looked up, the tested form may be a part): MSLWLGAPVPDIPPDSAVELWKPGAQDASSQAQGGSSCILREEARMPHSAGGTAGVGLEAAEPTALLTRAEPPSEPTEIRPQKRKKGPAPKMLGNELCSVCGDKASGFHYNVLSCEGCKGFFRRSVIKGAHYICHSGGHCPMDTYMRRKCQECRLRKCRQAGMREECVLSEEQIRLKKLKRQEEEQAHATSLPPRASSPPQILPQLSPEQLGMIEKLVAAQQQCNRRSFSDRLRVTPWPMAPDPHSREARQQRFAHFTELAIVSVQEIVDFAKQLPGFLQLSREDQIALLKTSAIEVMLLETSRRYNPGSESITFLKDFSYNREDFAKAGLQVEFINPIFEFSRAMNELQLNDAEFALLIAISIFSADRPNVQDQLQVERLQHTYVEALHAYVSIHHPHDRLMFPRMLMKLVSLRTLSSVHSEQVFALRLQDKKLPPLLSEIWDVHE
# Glucocorticoid receptor (Homo sapiens), sequence (P04150 whole entry, looked up, the tested form may be a part): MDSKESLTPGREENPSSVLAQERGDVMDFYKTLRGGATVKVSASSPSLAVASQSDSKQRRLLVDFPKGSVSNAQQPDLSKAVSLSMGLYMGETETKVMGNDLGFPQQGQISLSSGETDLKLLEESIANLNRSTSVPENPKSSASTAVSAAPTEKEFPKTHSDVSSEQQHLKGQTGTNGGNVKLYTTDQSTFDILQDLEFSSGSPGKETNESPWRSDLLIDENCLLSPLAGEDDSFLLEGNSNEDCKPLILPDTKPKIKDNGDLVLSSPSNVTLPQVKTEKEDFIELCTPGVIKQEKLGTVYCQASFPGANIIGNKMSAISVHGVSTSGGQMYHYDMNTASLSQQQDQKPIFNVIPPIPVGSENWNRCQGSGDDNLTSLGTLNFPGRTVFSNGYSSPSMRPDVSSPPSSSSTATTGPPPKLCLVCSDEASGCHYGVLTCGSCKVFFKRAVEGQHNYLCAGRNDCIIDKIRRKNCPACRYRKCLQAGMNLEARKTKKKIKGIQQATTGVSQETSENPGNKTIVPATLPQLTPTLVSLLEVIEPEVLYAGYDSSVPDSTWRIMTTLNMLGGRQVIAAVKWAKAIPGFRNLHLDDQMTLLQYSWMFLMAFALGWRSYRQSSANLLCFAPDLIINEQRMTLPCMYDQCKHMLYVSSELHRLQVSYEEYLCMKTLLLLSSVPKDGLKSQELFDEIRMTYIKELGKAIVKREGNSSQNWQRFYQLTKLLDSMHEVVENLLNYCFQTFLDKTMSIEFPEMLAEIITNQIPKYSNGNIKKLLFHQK
# human Thyroid Receptor alpha (THRa1), THRA (gene 7067), sequence (P10827 whole entry, looked up, the tested form may be a part): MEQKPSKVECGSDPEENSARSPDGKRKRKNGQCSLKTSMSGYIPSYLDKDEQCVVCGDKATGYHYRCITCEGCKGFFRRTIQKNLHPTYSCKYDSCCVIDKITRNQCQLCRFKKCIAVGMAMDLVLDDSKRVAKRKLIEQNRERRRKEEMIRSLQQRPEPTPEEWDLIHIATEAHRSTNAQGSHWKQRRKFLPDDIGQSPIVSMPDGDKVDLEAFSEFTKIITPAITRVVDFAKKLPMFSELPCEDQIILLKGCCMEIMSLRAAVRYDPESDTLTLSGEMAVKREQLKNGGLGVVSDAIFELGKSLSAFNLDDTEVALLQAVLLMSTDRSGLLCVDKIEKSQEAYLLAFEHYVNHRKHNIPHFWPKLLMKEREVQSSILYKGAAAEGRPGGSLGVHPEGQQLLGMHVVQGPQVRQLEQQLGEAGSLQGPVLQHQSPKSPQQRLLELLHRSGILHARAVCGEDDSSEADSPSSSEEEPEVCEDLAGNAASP
# Nuclear receptor subfamily 1 group I member 3 (Homo sapiens), sequence (Q14994 whole entry, looked up, the tested form may be a part): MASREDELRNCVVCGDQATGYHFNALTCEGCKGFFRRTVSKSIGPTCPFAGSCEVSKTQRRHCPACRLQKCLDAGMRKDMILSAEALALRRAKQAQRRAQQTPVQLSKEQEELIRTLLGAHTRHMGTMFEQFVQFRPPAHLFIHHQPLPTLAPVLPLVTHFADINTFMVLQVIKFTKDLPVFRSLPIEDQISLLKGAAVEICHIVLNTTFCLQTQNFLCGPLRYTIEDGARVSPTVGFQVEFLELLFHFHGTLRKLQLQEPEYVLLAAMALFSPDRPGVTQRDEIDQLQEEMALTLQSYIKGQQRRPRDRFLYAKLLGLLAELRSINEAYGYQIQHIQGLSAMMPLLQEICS
# human RAR-related Orphan Receptor gamma (RORg), RORC (gene 6097), sequence (P51449 whole entry, looked up, the tested form may be a part): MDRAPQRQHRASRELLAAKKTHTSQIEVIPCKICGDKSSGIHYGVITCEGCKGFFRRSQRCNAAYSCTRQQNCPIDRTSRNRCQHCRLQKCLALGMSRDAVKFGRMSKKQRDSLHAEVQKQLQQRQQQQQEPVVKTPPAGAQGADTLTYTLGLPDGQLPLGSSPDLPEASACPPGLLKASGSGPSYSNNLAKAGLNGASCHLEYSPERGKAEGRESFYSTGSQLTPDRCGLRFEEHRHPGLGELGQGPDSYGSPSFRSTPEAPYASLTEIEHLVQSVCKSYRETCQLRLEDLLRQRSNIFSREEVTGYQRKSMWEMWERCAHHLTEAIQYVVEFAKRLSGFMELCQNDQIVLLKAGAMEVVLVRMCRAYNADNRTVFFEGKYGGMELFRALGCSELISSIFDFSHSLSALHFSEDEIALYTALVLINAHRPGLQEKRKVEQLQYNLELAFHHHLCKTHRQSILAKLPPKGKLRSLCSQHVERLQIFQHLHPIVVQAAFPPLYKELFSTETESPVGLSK
compound,measurement,setting,value
O=C(O)/C=C\C(=O)O,outcome,[1],inactive
same,outcome,[2],inactive
same,outcome,[3],inactive
same,outcome,[4],inactive
same,outcome,[5],inactive
same,outcome,[6],inactive
same,outcome,[7],inactive
same,outcome,[8],inactive
C[C@H]1C[C@H]2[C@@H]3CCC4=CC(=O)C=C[C@]4(C)[C@@]3(F)[C@@H](O)C[C@]2(C)[C@@]1(O)C(=O)CO,outcome,[3],inactive
same,outcome,[6],inactive
same,outcome,[9],inactive
same,outcome,[10],inactive
same,outcome,[7],inactive
same,outcome,[8],inactive
C/C=C(\C)C(=O)OCC/C=C\CC,outcome,[11],inactive
same,outcome,[12],inactive
same,outcome,[13],inactive
same,outcome,[3],inactive
same,outcome,[14],inactive
same,outcome,[15],inactive
same,outcome,[16],inactive
CCC(=O)OCc1ccc(OC)cc1,outcome,[11],inactive
same,outcome,[12],inactive
same,outcome,[1],inactive
same,outcome,[13],inactive
same,outcome,[2],inactive
same,outcome,[3],inactive
same,outcome,[14],inactive
same,outcome,[5],inactive
same,outcome,[17],inactive
same,outcome,[10],inactive
same,AC50,[16],39.9 µM (active)
CNC(=C[N+](=O)[O-])NCCSCc1csc(CN(C)C)n1,outcome,[18],inactive
same,outcome,[12],inactive
same,outcome,[13],inactive
same,outcome,[2],inactive
same,outcome,[9],inactive
same,outcome,[10],inactive
same,outcome,[7],inactive
same,outcome,[8],inactive
CN(C)Cc1cc(C(C)(C)C)c(O)c(C(C)(C)C)c1,outcome,[18],inactive
same,outcome,[13],inactive
same,outcome,[2],inactive
same,AC50,[3],29.1 µM (active)
same,outcome,[19],inactive
same,AC50,[5],22.9 µM (active)
same,outcome,[15],inactive
same,outcome,[9],inactive
same,outcome,[10],inactive
NC(N)=Nc1nc(CSCCC(N)=NS(N)(=O)=O)cs1,outcome,[11],inactive
same,outcome,[18],inactive
same,outcome,[1],inactive
same,outcome,[2],inactive
same,outcome,[6],inactive
same,outcome,[17],inactive
same,outcome,[9],inactive
same,outcome,[10],inactive
same,outcome,[7],inactive
same,outcome,[8],inactive
